Screening data (PubChem)
An excerpt weighted towards active compounds, which were near 7.5% of everything screened.
FLuc modulator – qHTS profiling assay for firefly luciferase inhibitor/activator using purifed enzyme and Km concentrations of substrates (counterscreen for miR-21 project); Luciferin 4-monooxygenase (Photinus pyralis), P08659; purified FLuc, Km substrates, luminescence inhibition; Potency, µM (series often up to 57.5 µM), for inactives: top-dose activity change, negative = inhibition, actives largely listed as inhibitors; 6.9% of 360,000 active;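 further: plate controls were vehicle for no effect and reference inhibitor for full effect; nearly all actives have a fitted effect of over 55% in size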
Target sequence (P08659 whole entry, looked up): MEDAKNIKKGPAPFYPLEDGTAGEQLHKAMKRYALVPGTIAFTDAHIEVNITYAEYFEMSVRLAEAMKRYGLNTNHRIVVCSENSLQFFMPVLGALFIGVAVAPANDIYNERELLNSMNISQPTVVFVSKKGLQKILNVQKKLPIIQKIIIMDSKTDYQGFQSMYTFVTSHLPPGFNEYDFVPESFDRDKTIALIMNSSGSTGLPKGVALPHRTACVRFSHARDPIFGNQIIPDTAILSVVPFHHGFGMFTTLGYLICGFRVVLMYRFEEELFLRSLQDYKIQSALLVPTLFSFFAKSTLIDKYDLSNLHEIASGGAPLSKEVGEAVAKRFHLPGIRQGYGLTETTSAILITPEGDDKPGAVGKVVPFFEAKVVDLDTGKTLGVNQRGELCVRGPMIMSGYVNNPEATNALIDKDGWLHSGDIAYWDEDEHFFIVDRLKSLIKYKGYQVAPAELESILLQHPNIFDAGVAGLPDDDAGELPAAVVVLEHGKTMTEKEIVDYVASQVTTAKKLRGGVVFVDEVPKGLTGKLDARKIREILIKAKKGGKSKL
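Purified P. pyralis luciferase, 10 nM final, with Km-level 10 uM D-luciferin and 10 uM ATP in 50 mM Tris acetate pH 7.5, 10 mM Mg acetate, 0.01% Tween-20, 0.05% BSA; 6-point qHTS titration about 60 µM downward; luminescence read.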
ELG1 genotoxic – qHTS screen for small molecules that induce genotoxicity in human embryonic kidney (HEK293T) cells expressing luciferase-tagged ELG1; AID 504466, 2011; 1.3% of 330,000 active; HEK293T ELG1-luciferase reporter, luminescence, 16 h; Potency, µM (series often up to 46 µM), inactives show top-dose activity change, positive = activation, hits mostly activators; further: % of control where 0% means no effect; nearly all actives have a fitted effect of over 60% in size
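Genotoxic stress is detected as increased luminescence from luciferase-tagged ELG1 in HEK293T cells, measured with ONE-Glo after a 16 hr treatment at 37 °C.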
NPC1 prom act – qHTS Assay for NPC1 Promoter Activators; AID 485313, 2010; Potency, µM (series often up to 9.22 µM), inactives show at the highest dose activation, actives largely listed as activators; 2.4% of 320,000 active; Huh7 NPC1 promoter luciferase reporter, 24 h; further: % of control where 0% means no effect; nearly all actives have a fitted effect of over 60% in size
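NPC1 promoter–luciferase Huh7 cells; 24 h compound; luminescence.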
SMN2 splice enh – qHTS Assay for Enhancers of SMN2 Splice Variant Expression | Potency, µM (titrated, usually from 46.1 µM), for inactives: at the top dose activity change, positive = activation, usual class: activators | HEK293 SMN2-luciferase splicing reporter, luminescence, 30-36 h | 2.8% of 210,000 active | AID 1458, 2008; further: % of control where 0% means no effect; nearly all actives have a fitted effect of over 55% in size
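HEK293 cells carry an SMN2 […]–luciferase reporter in which exon 7 inclusion puts luciferase in frame. Cells were plated 10-12 h before compound addition, then incubated 30-36 h at 37C. ONE-Glo luminescence was read; sodium butyrate at 4.5 mM final served as control.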
Luc counter – Counterscreen for Luciferase (Kinase-Glo TM) Inhibition. Luciferin 4-monooxygenase (Photuris pensylvanica), Q27757. Kinase-Glo luciferase, ATP luminescence, 8 min. 0.28% of 200,000 active. Potency, µM (series often up to 38.3 µM), inactives show at the highest dose activity change, negative = inhibition, hits mostly inhibitors; further: on the % scale 0 is the no-effect control and ±100 the full control effect; nearly all actives have a fitted effect of over 60% in size
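Luminescence was the read-out, taken after 8-minute incubation at ambient temperature. Luciferase turned over luciferin with 10 uM ATP in imidazole pH 7.2 buffer containing KCl, MgCl2, Tween 20 and BSA.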
Rab9 prom act – qHTS Assay for Rab9 Promoter Activators. Huh7 Rab9 promoter-luciferase reporter, luminescence, 24 h. Potency, µM (series often up to 9.22 µM), for inactives: at the highest dose activation, negative = inhibition, hits mostly activators. 2.8% of 320,000 active. AID 485297, 2010; further: % of control where 0% means no effect; nearly all actives have a fitted effect of over 60% in size
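Using Huh7 cells stably transfected with Rab9 promoter–luciferase, compounds were incubated 24 h at 37 °C, 5% CO2; luciferase luminescence was read 10 min after reagent addition.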
Starred values were filed as active, the others as inactive; ? = inconclusive; nt = not tested or not shown; [ ] = another dose, or the depositor's remark. The call rests on the fitted dose curve; in most records, active means well fitted curve in the direction sought with a large enough effect; inconclusive means small, poorly fitted or top-dose-only effect, or another doubt; inactive means no such curve, though single readings can be large; an effect the other way counts as inactive or inconclusive. Potency means the concentration at half of the fitted maximal effect.

SMILES	FLuc modulator	ELG1 genotoxic	NPC1 prom act	SMN2 splice enh	Luc counter	Rab9 prom act
COc1ccccc1C(=O)NNC(=O)c1ccc(Br)o1	17µM*	?	?	nt	nt	20%
O=C(C[n+]1cccc(/C=N/O)c1)N1CCCc2ccccc21	-2%	-10%	-7%	-33%	9%	0%
CCN(CC(=O)Nc1c(F)cccc1F)C(=O)c1ccc(C)c(S(=O)(=O)N2CCCCC2)c1	3%	-3%	0%	nt	nt	-2%
O=C(N/N=C/c1ccc(Cl)cc1)c1cc2c(s1)-c1ccccc1CC2	-2%	0%	-17%	19%	4%	-10%
CC(C)(C)c1ccc(/C=C/C(=O)N2CCc3ccccc3C2)cc1	?	4%	-1%	-1%	-5%	-8%
COc1ccc2c(c1)CC/C2=N\OC(=O)c1ccccc1OC	3µM*	?	-4%	-1%	-13%	22%
O=C(CSCc1ccc(Cl)cc1)c1ccco1	15µM*	11%	12%	-4%	-6%	8%
COC(=O)c1cc(NC(=O)c2cccc(F)c2)cc(C(=O)OC)c1	?	-5%	-1%	-11%	2%	-7%
CNC(=O)c1cc2ccccc2o1	-3%	7%	0%	22%	-1%	-4%
CC(C)(C)SCCNC(=O)c1ccccc1	?	15%	?	30%	-1%	3.2µM*
CCOc1ccc(CCNC(=O)Cn2ncn3nc(-c4ccc(OC)cc4)cc3c2=O)cc1OCC	-9%	6%[9.26 µM]	-1%	nt	nt	7%
O=C(Cn1c(=O)oc2cc(S(=O)(=O)N3CCCCCC3)ccc21)Nc1cccc(C(F)(F)F)c1	-6%	nt	nt	nt	nt	nt
O=C(N[C@@H](Cc1c[nH]c2ccccc12)C(=O)O)c1ccccc1Cl	-18%	1%	-1%	nt	nt	-7%
O=C1NN(c2cccc(Br)c2)C(=O)/C1=C/c1ccc(-c2cc([N+](=O)[O-])ccc2O)o1	?	0%	0%	nt	nt	-2%
O=C1N/C(=N/N=C/c2ccc(F)cc2)SC1c1ccccc1 (stereo not given)	15µM*	9%	2%	nt	nt	15%
Cc1c(C(=O)O)cnc2cc(-c3ccc(Cl)cc3)nn12	9.5µM*	?	?	11µM*	-4%	?
CCN1C(=O)/C(=C/C=C2/Sc3ccccc3N2CCO)SC1=S	-15%	11%	0%	-48%	?	1%
COc1ccc(-c2nnc(SCC(=O)Nc3cc(C)on3)o2)cc1	-9%	12%	16%	20µM*	2%	27%
O=C1NC(=S)N/C1=C/c1ccc2ccccc2c1	-18%	7%	14%	nt	nt	29%
COc1ccc(-c2cc(C(=O)Nc3ccc4c(c3)OCO4)no2)cc1OC	0%	18%	-1%	-6%	nt	-2%
COc1ccc2sc(NC(=O)CC(C)C)nc2c1	11µM*	18µM*	?	?	-4%	4.5µM*
COc1ccc(-c2cc3c(=O)n(CC(=O)N4CCN(C)CC4)ncn3n2)cc1	2.4µM*	?	?	nt	nt	5µM*
COc1ccccc1/C=C/C=N/NC(=O)c1cnccn1	?	13%	14%	nt	-2%	23%
O=C(CCNc1ccc(F)cc1)c1cc2ccccc2o1	-5%	8%	-5%	1%	-5%	0%
O=C(N=Nc1c(O)n(Cc2ccccc2)c2ccccc12)c1cc2ccccc2cc1O	1.1µM*	?	?	10µM*	-15%	?
SMILES	FLuc modulator	ELG1 genotoxic	NPC1 prom act	SMN2 splice enh	Luc counter	Rab9 prom act
O=C(c1ccco1)n1c(=S)nc2ccccn21	3.8µM*	5µM*	2.8µM*	?	13µM*	1.4µM*
Cc1ccc2[nH]c3c(N4CCCCCC4)ncnc3c2c1	19µM*	-27%	-6%	-69%	4%	-15%
CCOc1ccc(C(=O)Nc2cccc3nsnc23)cc1[N+](=O)[O-]	-1%	13%	-6%	nt	nt	-7%
Cc1cc(C)nc(N/N=C/c2ccco2)n1	?	10%	10%	?	9%	-3%
COc1ccc(-c2nnc(SCC(=O)O)n2Cc2ccccc2)cc1	0%	2%	0%	nt	nt	-6%
CCN1CCN(Cc2ccc(NC(=O)Nc3ccc(OC)cc3)cc2)CC1	?	?	17%	19%	0%	28%
O=C1CNC(=S)N1Cc1ccccc1Cl	1%	-1%	0%	nt	nt	-3%
COC(=O)c1scc(-c2ccc(C)cc2)c1S(=O)(=O)Nc1cc(C)c(Cl)cc1OC	-8%	nt	nt	nt	nt	nt
Cc1nnc(C)n1/N=C/c1cccc([N+](=O)[O-])c1	-2%	3%	-8%	2%	-1%	-1%
Clc1ccc(Nc2ncnc3c2cnn3-c2ccccc2)cc1	13µM*	12µM*	?	43%	2%	?
CCC(=O)N(C)/C=C1\Sc2ccccc2C1=O	11µM*	4%	-6%	4%	-13%	9%
COCC(=O)Nc1nnc(-c2ccc(C(C)(C)C)cc2)s1	1.9µM*	3.7µM*	1.1µM*	8.9µM*	1%	0.56µM*
Cc1c(NCc2cc(Cl)cc(Cl)c2O)c(=O)n(-c2ccccc2)n1C	0%	-5%	0%	-15%	-2%	2%
S=C(CN1CCCC1=S)NCCc1ccccc1	1%	-10%	-1%	nt	nt	-12%
O=C(NC1CCCCC1)C(=S)NC1CCCCC1	?	?	2.8µM*	14µM*	-2%	3.5µM*
COc1ccccc1C(=O)Nc1nc(-c2ccccc2)ns1	?	nt	nt	9%	nt	nt
CC(C)OCCCN1CC(=O)N2C(c3ccccc3)c3[nH]c4ccccc4c3C[C@H]2C1=O (stereo not given in full)	-2%	-5%	0%	nt	nt	-8%
CN1CCN(c2ncc3nc(-c4ccc(Cl)cc4)c(=O)n(CCC#N)c3n2)CC1	nt	nt	nt	-27%	-3%	nt
Cc1ccc(C(=O)Nc2cccc(C(=O)NCc3ccccc3)c2)cc1	8.5µM*	-8%	13%	-14%	-3%	10%
Cc1ccc(C)c(Nc2cc(C(=O)NC3CCCCC3)c3ccccc3n2)c1	-4%	nt	nt	5%	nt	nt
CC(/C=N\NC(=O)c1cc(C)oc1C)=C\c1ccccc1	2.1µM*	?	?	?	-25%	2.5µM*
O=C(Cc1ccc(-c2ccccc2)cc1)Nc1ncccc1O	15µM*	?	?	nt	nt	?
O=C1CCCC1C(=O)Nc1ccc2ccccc2c1 (stereo not given)	17µM*	11%	16%	nt	nt	15%
